# Test results taken from PubChem BioAssay (NCATS).
# Unmarked numbers belong to inactive results. Records with an inconclusive call do not appear. Entries that show only a call come without a potency. Active and inactive are the calls of the source. Unless noted, calls follow the shape of the dose curve; as a rule, active = well fitted curve in the direction sought with a large enough effect; inconclusive = small, poorly fitted or top-dose-only effect, or another doubt; inactive = no such curve, though single readings can be large; an effect the other way counts as inactive or inconclusive. Residues, ends and D or L forms follow the SMILES beside them. *: point of attachment. Cbz = O=C(OCc1ccccc1)*
# Tests used:
# [1] = target: Voltage-gated inwardly rectifying potassium channel KCNH2 (Homo sapiens) (UniProt Q12809); assay: qHTS Assay for Small Molecule Inhibitors of the Human hERG Channel Activity (AID 588834);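 also: lower thallium flux fluorescence means stronger hERG block; nearly all actives have a fitted effect of over 50% in size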; also: potency is read from the fitted curve at half-maximal effect
# Sequence of Voltage-gated inwardly rectifying potassium channel KCNH2 (Homo sapiens) (Q12809 whole entry, looked up): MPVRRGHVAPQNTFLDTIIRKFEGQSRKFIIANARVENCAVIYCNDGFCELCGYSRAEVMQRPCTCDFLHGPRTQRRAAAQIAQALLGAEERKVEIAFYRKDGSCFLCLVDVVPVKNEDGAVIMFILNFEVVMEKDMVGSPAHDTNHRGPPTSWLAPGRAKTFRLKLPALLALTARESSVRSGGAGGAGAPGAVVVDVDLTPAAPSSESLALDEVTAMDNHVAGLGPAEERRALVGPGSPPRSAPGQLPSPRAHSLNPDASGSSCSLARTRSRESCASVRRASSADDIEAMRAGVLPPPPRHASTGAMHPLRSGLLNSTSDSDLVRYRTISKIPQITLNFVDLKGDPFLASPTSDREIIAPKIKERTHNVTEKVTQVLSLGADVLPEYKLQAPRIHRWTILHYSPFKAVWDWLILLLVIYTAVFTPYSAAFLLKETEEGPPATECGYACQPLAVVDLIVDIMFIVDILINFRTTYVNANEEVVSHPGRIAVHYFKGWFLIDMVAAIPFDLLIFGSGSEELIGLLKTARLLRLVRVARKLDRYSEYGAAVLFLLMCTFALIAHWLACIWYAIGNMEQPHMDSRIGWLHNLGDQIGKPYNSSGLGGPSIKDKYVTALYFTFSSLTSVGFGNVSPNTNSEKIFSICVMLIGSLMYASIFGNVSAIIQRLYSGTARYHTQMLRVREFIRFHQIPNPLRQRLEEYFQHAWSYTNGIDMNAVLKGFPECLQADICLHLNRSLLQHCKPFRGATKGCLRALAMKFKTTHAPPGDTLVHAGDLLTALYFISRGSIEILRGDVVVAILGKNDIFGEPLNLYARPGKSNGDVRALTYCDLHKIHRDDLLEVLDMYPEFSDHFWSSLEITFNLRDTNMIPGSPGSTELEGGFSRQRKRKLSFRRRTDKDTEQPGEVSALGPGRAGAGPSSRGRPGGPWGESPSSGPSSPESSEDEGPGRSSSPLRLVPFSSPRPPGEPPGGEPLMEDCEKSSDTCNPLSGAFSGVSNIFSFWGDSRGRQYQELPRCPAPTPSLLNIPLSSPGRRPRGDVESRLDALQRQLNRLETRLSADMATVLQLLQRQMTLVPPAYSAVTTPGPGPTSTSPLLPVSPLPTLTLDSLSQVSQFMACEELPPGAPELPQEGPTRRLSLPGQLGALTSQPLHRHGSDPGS
# Method in brief: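 hERG-BacMam U2OS, 2000 cells/well; 0.7X FluxOR loading 1 hr RT dark; cpd ~10 min 37 °C; stim buffer; FDSS fluorescence 2 min @ 1 s; AC50 Hill fit.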
# [2] = target: Glutaminase kidney isoform, mitochondrial (Homo sapiens) (UniProt O94925); assay: qHTS for Inhibitors of Glutaminase (GLS): LOPAC Validation (AID 624146); also: nearly all actives have a fitted effect of over 60% in size; also: potency is read from the fitted curve at half-maximal effect
# Sequence of Glutaminase kidney isoform, mitochondrial (Homo sapiens) (O94925 whole entry, looked up, canonical isoform): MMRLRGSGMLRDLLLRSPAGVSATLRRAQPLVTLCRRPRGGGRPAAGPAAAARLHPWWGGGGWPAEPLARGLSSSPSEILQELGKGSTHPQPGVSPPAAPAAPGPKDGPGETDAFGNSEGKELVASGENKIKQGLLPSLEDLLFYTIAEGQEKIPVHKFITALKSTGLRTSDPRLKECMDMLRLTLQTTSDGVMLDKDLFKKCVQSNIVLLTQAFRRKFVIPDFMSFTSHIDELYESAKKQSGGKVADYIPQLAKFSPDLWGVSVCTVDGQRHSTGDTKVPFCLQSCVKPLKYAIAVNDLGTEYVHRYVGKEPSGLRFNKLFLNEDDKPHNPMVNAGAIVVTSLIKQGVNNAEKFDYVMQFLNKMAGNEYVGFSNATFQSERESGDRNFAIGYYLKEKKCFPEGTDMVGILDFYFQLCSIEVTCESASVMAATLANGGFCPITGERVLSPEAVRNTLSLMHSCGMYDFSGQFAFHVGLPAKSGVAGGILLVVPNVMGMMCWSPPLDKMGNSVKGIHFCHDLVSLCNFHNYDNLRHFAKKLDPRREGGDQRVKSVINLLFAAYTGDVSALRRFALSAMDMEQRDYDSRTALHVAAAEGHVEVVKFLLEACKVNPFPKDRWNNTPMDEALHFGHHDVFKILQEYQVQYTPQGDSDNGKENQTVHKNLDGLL
# Method in brief: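 hKGA; 45 mM KH2PO4 pH 8.2 + 0.02% Tween-20; cpd via pin tool; 1 mM Gln soln; GluOx/HRP/Amplex Red; RT 30 min; fluor. t0 & final.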
# [3] = qHTS of Trypanosoma Brucei Inhibitors: LOPAC Validation (AID 624147)
# Method in brief: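 In this concentration-response screen, enzyme-free wells defined baseline while DMSO plates tracked drift. Each reaction combined TbPYK, substrate, compound and 130 uM ADP for 45 min at room temperature. Kinase-Glo Plus luminescence gave the signal.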
# [4] = target: Glucagon-like peptide 1 receptor (Homo sapiens) (UniProt P43220); assay: qHTS of GLP-1 Receptor Agonists: LOPAC Validation (AID 624148); also: potency is read from the fitted curve at half-maximal effect
# Sequence of Glucagon-like peptide 1 receptor (Homo sapiens) (P43220 whole entry, looked up): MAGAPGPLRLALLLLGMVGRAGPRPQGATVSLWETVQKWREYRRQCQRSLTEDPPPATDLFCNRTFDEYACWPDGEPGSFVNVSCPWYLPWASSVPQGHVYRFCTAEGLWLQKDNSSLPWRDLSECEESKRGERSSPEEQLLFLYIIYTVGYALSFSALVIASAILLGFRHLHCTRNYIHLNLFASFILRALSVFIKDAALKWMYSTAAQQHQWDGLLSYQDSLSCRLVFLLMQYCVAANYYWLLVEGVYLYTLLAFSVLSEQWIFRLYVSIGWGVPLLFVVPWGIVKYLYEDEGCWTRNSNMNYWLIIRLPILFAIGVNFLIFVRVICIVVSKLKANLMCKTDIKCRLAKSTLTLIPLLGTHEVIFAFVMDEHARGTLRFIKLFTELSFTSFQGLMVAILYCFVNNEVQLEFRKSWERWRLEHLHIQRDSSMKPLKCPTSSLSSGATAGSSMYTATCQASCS
# Method in brief: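 HEK293 cells stably co-expressing GLP-1R and a cAMP-responsive luciferase reporter, plated 12 hours before compound, then incubated 4-6 hr at 37 deg C. Luminescence read 12 min after detection reagent.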
# [5] = qHTS of Nrf2 Activators: LOPAC Validation (AID 624149)
# Method in brief: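 ARE reporter activation measured in AREc32 firefly luciferase cells after 24 hr compound exposure; Steady-Glo luminescence.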
# [6] = HTS Assay for Allosteric Antagonists of the Human D2 Dopamine Receptor: Hit Validation in HTRF (AID 624455); also: potency is read from the fitted curve at half-maximal effect;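 also: stable D1 dopamine receptor cell line scored for blocking the D1 response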
# Method in brief: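 Signal from an HTRF read-out in D1-expressing stable cells gave hit activity as inhibition of the D1 response.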
# [7] = target: Luciferin 4-monooxygenase (Photinus pyralis) (UniProt P08659); assay: Biochemical firefly luciferase enzyme assay for NPC (AID 624030)
# Method in brief: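 Purified P. pyralis luciferase at 10 nM in 50 mM Tris Acetate (final), luminescence read within 5 minutes of enzyme addition to compounds. Activity normalised to PTC124 versus DMSO; concentration-response curves classed by r2, magnitude and activity.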
# [8] = S16 Schwann cell PMP22 intronic element firefly luciferase assay (AID 624032)
# Method in brief: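 Rat S16 Schwann cells stably carrying firefly luciferase driven by a PMP22 intronic element, in 10% FBS, treated 24 h at 37 C. ONE-Glo luminescence normalized to PTC124 control and DMSO (0%); curves classed by r2, magnitude and activity.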
# [9] = S16 Schwann cell PMP22 intronic element beta-lactamase assay (AID 624044; calls by dose curve)
# Method in brief: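 Rat S16 Schwann cells with beta-Lac driven by a PMP22 intronic element, compound-treated 24 h at 37 °C. LiveBLAzer FRET B/G read: 460 nm normalized to potassium clavulanate vs DMSO; 535 nm FRET as viability; concentration-effect curves classified.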
Compound,Potency [1],Potency [2],Potency [3],Potency [4],Potency [5],Potency [6],outcome [7],outcome [8],outcome [9]
C=C1C(=O)O[C@@H]2[C@H]3O[C@]3(C)CCC=C(C)CC[C@@H]12,inactive,inactive,inactive,inactive,inactive,,,,
CC(=O)NNC(=O)N1Cc2ccccc2Oc2ccc(Cl)cc21,inactive,inactive,inactive,inactive,inactive,,,,
O=C(O)C1=CCNCC1,inactive,inactive,inactive,inactive,inactive,,,,
NOCC(=O)O,inactive,inactive,inactive,inactive,inactive,,,,
N[C@@H](CS(=O)O)C(=O)O,inactive,inactive,inactive,inactive,inactive,,,,
COc1cc(CC(=O)O)ccc1O,inactive,2.82 µM (active),inactive,inactive,inactive,inactive,,,
OC[C@H]1NC[C@@H](O)[C@@H]1O,inactive,inactive,inactive,inactive,inactive,,,,
COc1ccccc1N1CCN(CCCCN2C(=O)c3ccccc3C2=O)CC1,2.24 µM (active),inactive,inactive,inactive,inactive,,,,
Cn1c(=O)c2c(nc(/C=C/c3cccc(Cl)c3)n2C)n(C)c1=O,11.2 µM (active),inactive,inactive,inactive,,,,,
NC1C=CC=C(C(=O)O)C1 (stereo not drawn),inactive,inactive,inactive,inactive,inactive,,,,
OCC1NCC(O)C(O)C1O (stereo not drawn),inactive,inactive,inactive,inactive,inactive,,,,
CCCCCC(O)CCCC(=O)O (stereo not drawn),inactive,inactive,inactive,inactive,inactive,,,,
CC(N)=NCCCC[C@@H](N)C(=O)O,inactive,inactive,inactive,inactive,inactive,,,,
[N-]=[N+]=Nc1ccc(C(=O)CSC[C@H](NC(=O)CC[C@H](N)C(=O)O)C(=O)NCC(=O)O)cc1,inactive,inactive,inactive,inactive,,,,,
N[C@H](C(=O)O)[C@H]1C[C@@H]1C(=O)O,inactive,inactive,inactive,inactive,inactive,,,,
Fc1ccc(CN(C2=NCCN2)c2c(Cl)cccc2Cl)cc1,10 µM (active),inactive,inactive,inactive,inactive,,,,
CC(C)[C@H](NC(=O)OCc1ccccc1)C(=O)N[C@H](C=O)Cc1ccccc1 (Cbz-Val-Phe-aldehyde),inactive,inactive,inactive,inactive,inactive,,,,
Cc1cc2c(cc1Cl)N(C(=O)Nc1ccnc3ccccc13)CC2,inactive,7.08 µM (active),inactive,inactive,,,,,
O=C(O)C1CN(CCCP(=O)(O)O)CCN1 (stereo not drawn),inactive,inactive,inactive,inactive,inactive,,,,
N[C@H]1CONC1=O,inactive,inactive,inactive,inactive,,,,,
O=[N+]([O-])c1cccc2cn[nH]c12,inactive,inactive,inactive,inactive,inactive,,,,
CCOC(=O)C12CC1/C(=N/O)c1ccccc1O2 (stereo not drawn),inactive,inactive,inactive,inactive,inactive,,,,

Compound,Potency [1],Potency [2],Potency [3],Potency [4],Potency [5],Potency [6],outcome [7],outcome [8],outcome [9]
COC(=O)C1=C(C)NC(C)=C([N+](=O)[O-])C1c1ccccc1C(F)(F)F (stereo not drawn),inactive,inactive,inactive,inactive,inactive,,,,
CC(C)C[C@H](NC(=O)C1OC1C(=O)O)C(=O)NCCCCN=C(N)N (stereo partly drawn),inactive,inactive,inactive,inactive,inactive,,,,
COc1ccccc1N1CCN(CCCCNC(=O)c2ccc3ccccc3c2)CC1,1.12 µM (active),inactive,inactive,inactive,inactive,,,,
COc1ccc(-c2ccc(N)[n+](CCCC(=O)O)n2)cc1,inactive,inactive,inactive,inactive,inactive,,,,
COc1cc(C(O)C(=O)O)ccc1O (stereo not drawn),inactive,2.82 µM (active),inactive,inactive,inactive,inactive,,,
CC(C)(C)NCC(O)COc1cccc2[nH]c(=O)[nH]c12 (stereo not drawn),inactive,inactive,inactive,inactive,inactive,,,,
Cn1ccnc1,inactive,inactive,inactive,inactive,inactive,,,,
CN1CCC2(CCN3CCc4c(oc5ccccc45)C3C2)N(C)C1=O (stereo not drawn),inactive,inactive,inactive,inactive,inactive,,,,
O=C(O)c1cc(=O)cc(C(=O)O)[nH]1,inactive,inactive,inactive,inactive,inactive,,,,
O=C(O)/C=C/c1cnc[nH]1,inactive,inactive,inactive,inactive,inactive,,,,
Cc1nc(N=Nc2ccc(S(=O)(=O)O)cc2S(=O)(=O)O)c(COP(=O)(O)O)c(C=O)c1O,inactive,inactive,inactive,inactive,inactive,,,,
NC(N)=[N+]1CCc2ccccc2C1,inactive,inactive,inactive,inactive,inactive,,,,
NC(N)=N[C@@H](CCC(=O)O)C(=O)O,inactive,inactive,inactive,inactive,inactive,,,,
CN1CCN(c2nc3cc(C(F)(F)F)ccc3n3cccc23)CC1,3.98 µM (active),inactive,inactive,inactive,inactive,,,,
CCCC(=O)NCCc1c2n(c3ccc(OC)cc13)CCCc1ccccc1-2,inactive,inactive,inactive,inactive,inactive,,,,
Cc1nc(N=Nc2cc(S(=O)(=O)O)c3cc([N+](=O)[O-])cc(S(=O)(=O)O)c3c2)c(COP(=O)(O)O)c(C=O)c1O,inactive,inactive,inactive,inactive,inactive,inactive,,,
Cn1c(=O)[nH]c2ncn(C)c2c1=O,inactive,inactive,inactive,inactive,inactive,inactive,,,
OC[C@H]1O[C@@H](n2cnc3cncnc32)[C@H](O)[C@@H]1O,inactive,inactive,inactive,inactive,inactive,inactive,,,
O=c1[nH]c2ccccc2c2ccccc12,inactive,inactive,inactive,inactive,inactive,inactive,,,
O=c1[nH]c2cc(Cl)ccc2c(O)c1-c1ccc(Oc2ccccc2)cc1,inactive,inactive,inactive,inactive,inactive,inactive,,,
CC(N)(C(=O)O)c1ccc(C(=O)O)cc1 (stereo not drawn),inactive,inactive,inactive,inactive,inactive,inactive,,,

Compound,Potency [1],Potency [2],Potency [3],Potency [4],Potency [5],Potency [6],outcome [7],outcome [8],outcome [9]
CCC(=O)N1CCN(C(=O)c2ccccc2)CC1,inactive,inactive,inactive,inactive,inactive,inactive,,,
CCC1(O)CC2CN(CCc3c([nH]c4ccccc34)[C@@](C(=O)OC)(c3cc4c(cc3OC)N(C=O)C3[C@]45CCN4CC=C[C@@](CC)([C@@H](OC(C)=O)[C@]3(O)C(=O)OC)[C@H]45)C2)C1 (stereo partly drawn),inactive,7.08 µM (active),inactive,inactive,inactive,inactive,,,
CC(N)=O,inactive,inactive,inactive,inactive,inactive,inactive,,,
C#CCn1c(=O)c2c(ncn2C)n(C)c1=O,inactive,inactive,inactive,inactive,inactive,inactive,,,
CCCCCCCCCCC/C=C\C(C)(C)/C=C\CCCC(=O)O,inactive,inactive,inactive,inactive,inactive,inactive,,,
C=CC1(C)CC(=O)C2(O)C(C)(O1)C(OC(C)=O)C(O)C1C(C)(C)CCC(O)C12C (stereo not drawn),inactive,inactive,inactive,1.03 µM (active),inactive,0.517 µM (active),,,
N#Cc1cc2nc(O)c(O)nc2cc1[N+](=O)[O-],inactive,inactive,inactive,inactive,inactive,inactive,,,
Nn1nnc2ccccc21,inactive,inactive,inactive,inactive,inactive,inactive,,,
Nc1ccc(-c2nc3ccc(-c4nc5ccc(N)cc5[nH]4)cc3[nH]2)cc1,inactive,5.01 µM (active),inactive,inactive,inactive,inactive,,,
CC(C)C[C@H](NC(=O)[C@H](O)[C@H](N)Cc1ccccc1)C(=O)O,inactive,inactive,inactive,inactive,inactive,inactive,,,
Nc1ccc(-c2ccc3ccccc3n2)cc1,inactive,inactive,inactive,inactive,inactive,inactive,,,
CC(C)Cn1c(=O)n(C)c(=O)c2[nH]cnc21,inactive,inactive,inactive,inactive,inactive,inactive,,,
CCN1C(=O)C=CC1=O,inactive,inactive,inactive,inactive,inactive,inactive,,,
NC(=O)CC[C@H](N)C(=O)O,inactive,inactive,inactive,inactive,inactive,inactive,,,
COCc1nc2c([nH]1)c(=O)n(C)c(=O)n2CC(C)C,inactive,inactive,inactive,inactive,inactive,inactive,,,
CNC(=O)c1cc2c(cn1)[nH]c1ccccc12,inactive,inactive,inactive,inactive,inactive,inactive,,,
CC(=O)/C(C)=N/O,inactive,inactive,inactive,inactive,inactive,inactive,,,
C#CC(N)CCC(=O)O (stereo not drawn),inactive,inactive,inactive,inactive,inactive,inactive,,,
O=C1OC(=O)C2C3CCC(O3)C12 (stereo not drawn),inactive,inactive,inactive,inactive,inactive,inactive,,,
N#C/C(=C\c1ccc(O)c(O)c1)C(=O)NCCCNC(=O)/C(C#N)=C/c1ccc(O)c(O)c1,inactive,inactive,inactive,inactive,inactive,inactive,,,
